Assay results published in PubChem BioAssay (NCATS).
Inconclusive results are not listed. The source made the active and inactive calls. Calls follow the shape of the dose curve; as a rule, active = well fitted inhibition curve with a large enough effect; inconclusive = small, poorly fitted or top-dose-only effect; inactive = flat fitted curve, though single readings scatter.

system: CRL-7250; assay: qHTS assay to identify novel small-molecules to repurpose for Merkel cell carcinoma treatment (AID 1296009); conditions: MCC and control cell lines, CellTiter-Glo viability, 72 h; at 44.8 µM (top of the series) unless noted; also: nearly all actives have a fitted effect of over 60% in size
In short: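 Cell viability, measured as CellTiter-Glo luminescence, was normalized between DMSO and no-cell wells. The cells had been exposed to 8- or 11-point compound dilutions for 72 hr at 37 degree celsius.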

| SMILES | outcome |
| --- | --- |
| Cl/C(=C\n1cncn1)c1ccc(Cl)cc1Cl | inactive |
| CC1=C(C(=O)O)N2C(=O)[C@@H](NC(=O)[C@H](N)C3=CCC=CC3)[C@H]2SC1 | inactive |
| O=C(O)COC(=O)Cc1ccccc1Nc1c(Cl)cccc1Cl | inactive |
| N/C(=N\N=C\c1ccc(Cl)cc1)N/N=C/c1ccc(Cl)cc1 | inactive |
| COc1ccc(CN2CCN(C(c3ccc(F)cc3)c3ccc(F)cc3)CC2)c(OC)c1OC | inactive |
| CCOc1ccccc1C(N)=O | inactive |
| CCCCCCCC/C=C\CCCCCCCCN | inactive |
| Cc1c(Cl)cccc1Nc1ccccc1C(=O)O | inactive |
| CC1CCc2cc(F)cc3c(=O)c(C(=O)O)cn1c23 (stereo not given) | inactive |
| Cc1c(N)cccc1C(F)(F)F | inactive |
| O=C(NCC1CN(c2ccc(N3CCOCC3=O)cc2)C(=O)O1)c1ccc(Cl)s1 (stereo not given) | inactive |
| O=c1[nH]c(=O)c2ccccc2o1 | inactive |
| CCOC(=O)[C@H](CCc1ccccc1)N[C@@H](C)C(=O)N1C(=O)N(C)C[C@H]1C(=O)O | inactive |
| CC1(C)OC(=O)Nc2ccc(Br)cc21 | inactive |
| CN1CCOC(c2ccccc2)c2ccccc2C1 (stereo not given) | inactive |
| Cc1cc(CC(=O)O)n(C)c1C(=O)c1ccc(Cl)cc1 | inactive |
| CC(=O)[C@@]1(O)CC[C@H]2[C@@H]3CCC4=CC(=O)CC[C@]4(C)[C@H]3CC[C@@]21C | inactive |
| CCN(CC)C(=O)N1CCN(C)CC1 | inactive |

| SMILES | outcome |
| --- | --- |
| CCOc1ccccc1O[C@H](c1ccccc1)[C@H]1CNCCO1 | inactive |
| CN(C)CCCOC1(Cc2ccccc2)CCCCCC1 | inactive |
| Nc1c2c(nc3ccccc13)CCCC2 | inactive |
| CCCCCCCCCCCCCCCCC(C(=O)O)C(O)(CC(=O)O)C(=O)O (stereo not given) | inactive |
| COc1ccc2c(c1)c(CC(=O)O)c(C)n2C(=O)c1ccc(Cl)cc1 | inactive |
| Clc1ccc(C(Cn2ccnc2)OCc2ccc(Sc3ccccc3)cc2)c(Cl)c1 (stereo not given) | inactive |
| CCN1CCCC(OC(=O)C(c2ccccc2)c2ccccc2)C1 (stereo not given) | inactive |
| C[C@@H]1CC[C@@]2(OC1)O[C@H]1C[C@H]3[C@@H]4CC[C@H]5C[C@@H](O)CC[C@]5(C)[C@H]4CC(=O)[C@]3(C)[C@H]1[C@@H]2C | inactive [at 4.96 µM] |
| C[C@]12CC[C@@H]3c4ccc(O)cc4CC[C@H]3[C@@H]1CCC2=O | inactive |
| CCOC(=O)OC(C)OC1=C(C(=O)Nc2ccccn2)N(C)S(=O)(=O)c2ccccc21 (stereo not given) | inactive |
| CCCc1ncc(C[n+]2ccccc2C)c(N)n1 | inactive |
| C[C@]12CC[C@@H]3c4ccc(O)cc4CC[C@H]3[C@@H]1CC[C@@H]2OC(=O)CCC1CCCC1 | inactive |
| CCN(CC)CC(=O)OCC(=O)[C@@]1(O)CC[C@H]2[C@@H]3CCC4=CC(=O)CC[C@]4(C)[C@H]3[C@@H](O)C[C@@]21C | inactive |
| CCC(CN)=C(c1ccccc1)c1ccccc1 | inactive |
| Clc1ccc(C(Cn2ccnc2)OCc2ccsc2Cl)c(Cl)c1 (stereo not given) | inactive |
| O=C1CC2(CCCC2)CC(=O)N1CCCCN1CCN(c2ncccn2)CC1 | inactive |
| CCCCC1(COC(=O)CCC(=O)O)C(=O)N(c2ccccc2)N(c2ccccc2)C1=O | inactive |
